TDP1 inh: inhibitors of human tyrosyl-DNA phosphodiesterase TDP1 | recombinant TDP1, AlphaScreen DNA substrate cleavage | AID 485290 | Potency, µM (highest dose often 130 µM), for inactives: at the top dose activity change, negative = inhibition, usual class: inhibitors | 350,000 compounds, 0.28% hits | Q9NUW8; further: potency means the concentration at half of the fitted maximal effect; on the % scale 0 is the no-effect control and ±100 the full control effect; nearly all actives have a fitted effect of over 40% in size
Target sequence (Q9NUW8 whole entry, looked up): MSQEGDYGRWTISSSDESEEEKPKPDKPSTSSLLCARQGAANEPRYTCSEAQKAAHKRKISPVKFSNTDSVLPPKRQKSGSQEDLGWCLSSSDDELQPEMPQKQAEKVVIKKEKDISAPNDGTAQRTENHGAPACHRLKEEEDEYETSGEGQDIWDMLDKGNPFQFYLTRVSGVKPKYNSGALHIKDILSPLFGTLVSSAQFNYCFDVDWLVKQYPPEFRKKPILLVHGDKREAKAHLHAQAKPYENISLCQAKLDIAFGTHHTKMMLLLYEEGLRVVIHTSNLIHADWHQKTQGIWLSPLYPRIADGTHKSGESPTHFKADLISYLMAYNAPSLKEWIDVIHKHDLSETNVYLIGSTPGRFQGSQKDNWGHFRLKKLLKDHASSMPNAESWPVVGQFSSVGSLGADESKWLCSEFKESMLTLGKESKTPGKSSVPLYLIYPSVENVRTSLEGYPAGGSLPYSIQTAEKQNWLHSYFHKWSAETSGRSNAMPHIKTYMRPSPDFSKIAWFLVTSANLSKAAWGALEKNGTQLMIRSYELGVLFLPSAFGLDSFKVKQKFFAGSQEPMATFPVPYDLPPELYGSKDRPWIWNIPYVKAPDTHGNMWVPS
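Compounds were preincubated with Tdp1 (1 nM final) for 15 min at room temperature before substrate (15 nM final) started a 5 min reaction; beads (10 ug/ml final) were then added for 10 min before AlphaScreen detection.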
DT40 TDP1 CPT: growth inhibition of DT40 Tdp1-/-;hTDP1 cells with camptothecin (screen for TDP1 inhibitors). AID 686979. 420,000 compounds, 12% hits. Potency, µM (highest dose often 46.2 µM), inactives show at the top dose activity change, negative = growth inhibition, most hits filed as inhibitors. chicken DT40 Tdp1-/-;hTDP1 cells + 20 nM CPT, ATP luminescence, 48 h; further: potency means the concentration at half of the fitted maximal effect; on the % scale 0 is the no-effect control and ±100 the full control effect; nearly all actives have a fitted effect of over 55% in size
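Chicken DT40 Tdp1-/- cells complemented with human TDP1, 400 cells/well, exposed to compounds plus 20 nM camptothecin for at least 48 h at 37 C; viability read as ATP content by CellTiter-Glo luminescence.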
TDP1 cell noCPT: qHTS for Inhibitors of human tyrosyl-DNA phosphodiesterase 1 (TDP1): qHTS in cells in absence of CPT; DT40 Tdp1-/- hTDP1 cells, no CPT, ATP luminescence, 48 h; Potency, µM (titrated, usually from 46.2 µM), inactives show at the top dose activity change, negative = growth inhibition, actives largely listed as inhibitors; 420,000 compounds, 15% hits; AID 686978, 2013; further: potency means the concentration at half of the fitted maximal effect; on the % scale 0 is the no-effect control and ±100 the full control effect; nearly all actives have a fitted effect of over 55% in size
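No-CPT arm: Tdp1-/-;hTDP1 DT40 cells (400/well) plus compounds, incubated ≥48 hr at 37 °C. Readout CellTiter-Glo luminescence.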
TGFb SMAD3 inh: TGF-b pathway inhibition. 410,000 compounds, 1.2% hits. Potency, µM (doses to about 46.1 µM), for inactives: at the top dose activity, negative = inhibition, hits mostly inhibitors. HepG2 CAGA-GFP TGF-b/SMAD3 reporter, GFP fluorescence, 18 h; TGF-beta stimulated, 500 pg/mL final. AID 588855; further: potency means the concentration at half of the fitted maximal effect; on the % scale 0 is the no-effect control and ±100 the full control effect; nearly all actives have a fitted effect of over 65% in size
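Cell-based qHTS in HEPG2 carrying a CAGA-GFP Smad reporter; compounds added before 500 pg/mL final TGF-beta, 18 h incubation at 37 degrees C, GFP fluorescence quantified per cell by imaging cytometry.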
HepG2 tox: kills HepG2 cells in TGF-b inhibitor counter-screen; HepG2 CAGA-GFP viability, ATP luminescence, 18 h; Potency, µM (top dose mostly 46.1 µM), for inactives: top-dose activity change, negative = cytotoxicity, usual class: cytotoxic; 410,000 compounds, 0.76% hits; AID 588856; further: potency means the concentration at half of the fitted maximal effect
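CellTiter-Glo luminescence gave cytotoxicity after 18 hours at 37 degrees C. The cells were HepG2 CAGA-GFP in 1% FBS DMEM, stimulated with 500 pg/mL TGF-beta after compound addition. %Activity was normalised to no-cell wells (complete cell-killing) and DMSO (no toxicity), and curves were fitted and classified.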
IL1B secr inh: inhibitors of inflammasome signaling (IL-1 beta secretion); 360,000 compounds, 4.7% hits; activity change, % at 57.5 µM; THP-1 LPS/ATP IL-1B secretion, AlphaLISA, 16 h; active compounds read low; in the data active means activity change below about -50%; inconclusive means mostly about -30% to -49%; further: on the % scale 0 is the no-effect control and ±100 the full control effect
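THP-1 cells pretreated 1 hr with compounds (up to 57.5 uM final), then stimulated with LPS (250 ng/mL final) plus ATP (1.25 mM final); secreted IL-1B measured by AlphaLISA after 16 hr, decreased signal indicating inhibition.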
Active calls of the source: *; [ ] = remark or other dose. Rows were chosen to be rich in hits. Some 19% of all compounds tested hit in one or more screens of this group. Unless noted, the call rests on the fitted dose curve; in most records, active means well fitted curve in the direction sought with a large enough effect; inconclusive means small, poorly fitted or top-dose-only effect, or another doubt; inactive means no such curve, though single readings can be large; an effect the other way counts as inactive or inconclusive.

For O=C(CN1CCOCC1)Nc1nc(-c2ccc(Cl)cc2)cs1 the results were DT40 TDP1 CPT 16µM*, TDP1 cell noCPT 21µM*, TGFb SMAD3 inh -5%, HepG2 tox -12% and IL1B secr inh inconclusive.
For CCCCCCCCCCCCCCCCCCOC[C@@H](O)COP(=O)([O-])OCC[N+](C)(C)C the results were TDP1 inh 5%.
For COc1cc(-c2oc3cc(O)ccc3c(=O)c2O)ccc1O the results were TDP1 inh -1%[56.1 µM], DT40 TDP1 CPT 21µM* and TDP1 cell noCPT inconclusive.
`CC1CCCN(S(=O)(=O)c2ccc(NC(=O)CN3CCCCC3)cc2)C1` (configuration not stated) gave TDP1 inh 5%, DT40 TDP1 CPT -26%, TDP1 cell noCPT -24%, TGFb SMAD3 inh -7%, HepG2 tox -9% and IL1B secr inh -4.
`O=C1C2CCCCN2C(=O)N1CCCCN1CCN(c2cccc(C(F)(F)F)c2)CC1` (configuration not stated) gave DT40 TDP1 CPT 10µM*, TDP1 cell noCPT inconclusive, TGFb SMAD3 inh -17%, HepG2 tox -16% and IL1B secr inh inconclusive.
Screening Nc1nc(-c2cccs2)c(NC(=O)c2ccccc2)s1 returned TDP1 inh 2%, DT40 TDP1 CPT 16µM*, TDP1 cell noCPT 18µM*, TGFb SMAD3 inh inconclusive, HepG2 tox -74% and IL1B secr inh -95*.
`CN1CCc2c(sc3nc(NCCO)n(-c4cccc(Cl)c4)c(=O)c23)C1` gave DT40 TDP1 CPT 7%, TDP1 cell noCPT 20%, TGFb SMAD3 inh 14%, HepG2 tox 3% and IL1B secr inh 5.
`CCOC(=O)c1cc(C#N)c(SC)nc1-c1ccccc1` gave DT40 TDP1 CPT inconclusive, TDP1 cell noCPT inconclusive, TGFb SMAD3 inh 6%, HepG2 tox 7% and IL1B secr inh -9.
Screening COc1ccccc1C(=O)NCC(=O)N(C)Cc1nc2ccccc2c(=O)[nH]1 returned DT40 TDP1 CPT -17%, TDP1 cell noCPT -1%, TGFb SMAD3 inh 2%, HepG2 tox 3% and IL1B secr inh 7.
For COc1ccc(OC)c(C2c3[nH]c4ccccc4c3C[C@H]3C(=O)N(C4CC4)CC(=O)N23)c1 (some centres not stated) the results were DT40 TDP1 CPT -2%, TDP1 cell noCPT -22%, TGFb SMAD3 inh 2%, HepG2 tox -3% and IL1B secr inh -5.
For Cc1cc(NC(=O)c2cc(-c3ccc(Br)cc3)on2)nn1Cc1ccc(Cl)cc1 the results were TDP1 inh -4%, DT40 TDP1 CPT -23%, TDP1 cell noCPT -8%, TGFb SMAD3 inh -4% and HepG2 tox -17%.
Screening COc1ccc(C(O)c2nc(-c3cccc(F)c3)cs2)cc1 (configuration not stated) returned DT40 TDP1 CPT 16µM*, TDP1 cell noCPT inconclusive, TGFb SMAD3 inh 26%, HepG2 tox -7% and IL1B secr inh -93*.
`CC(=O)c1ccc(S(=O)(=O)NCC2(N3CCOCC3)CCCCC2)cc1` gave TDP1 inh -1%[56.1 µM], DT40 TDP1 CPT -15%, TDP1 cell noCPT -21%, TGFb SMAD3 inh 2%, HepG2 tox -2% and IL1B secr inh -8.
Cc1ccc(-c2c3c(=O)n(C)c(=O)n(C)c3c3c(-c4cccc(C)c4)nc4ccccc4n23)cc1 was read as TDP1 inh 1%, DT40 TDP1 CPT inconclusive, TDP1 cell noCPT inconclusive, TGFb SMAD3 inh 11% and HepG2 tox -8%.
`O=C(C[n+]1cccc2cc(Cl)ccc21)c1cccc([N+](=O)[O-])c1` gave DT40 TDP1 CPT -5%, TDP1 cell noCPT inconclusive, TGFb SMAD3 inh 24% and HepG2 tox -24%.
Screening COc1cc(/C=C(\C#N)c2ccccn2)ccc1OCc1ccc(Cl)cc1 returned TDP1 inh -8%, DT40 TDP1 CPT inconclusive, TDP1 cell noCPT 23µM*, TGFb SMAD3 inh 9%, HepG2 tox 1% and IL1B secr inh -12.
`CNc1ccccc1C(C)(C)c1cc(-c2cc(C)cc(C)c2)no1` gave TDP1 inh 5%, DT40 TDP1 CPT inconclusive, TDP1 cell noCPT inconclusive, TGFb SMAD3 inh 0%, HepG2 tox -11% and IL1B secr inh -9.
For COc1cc(/C=N/N=C2/C(=O)Nc3ccccc32)ccc1O the results were TDP1 inh 4%, DT40 TDP1 CPT -21%, TDP1 cell noCPT -30%, TGFb SMAD3 inh 0%, HepG2 tox -30% and IL1B secr inh inconclusive.
For COc1cccc(-n2ccnc2SCC(=O)Nc2ccccc2)c1 the results were TDP1 inh 7%, DT40 TDP1 CPT 5.8µM*, TDP1 cell noCPT 8.2µM*, TGFb SMAD3 inh 3%, HepG2 tox 8% and IL1B secr inh -15.
CCN(CC)S(=O)(=O)c1cc(NC(=O)NCCCl)ccc1C was read as DT40 TDP1 CPT inconclusive, TDP1 cell noCPT inconclusive, TGFb SMAD3 inh 2%, HepG2 tox 18% and IL1B secr inh 46.
`CCCCCCCC/C=C\CCCCCCCC(=O)NCCCC(=O)O` gave TDP1 inh 6%.
Screening O=C(NC(c1ccc(-c2ccccc2)cc1)c1cnccn1)C1CCN(CCOc2ccc(F)cc2)CC1 (configuration not stated) returned DT40 TDP1 CPT inconclusive, TDP1 cell noCPT inconclusive, TGFb SMAD3 inh 13µM*, HepG2 tox 18µM* and IL1B secr inh -54*.

Screening results (PubChem)
